Screening results: PubChem, University of Pittsburgh Molecular Library Screening Center
The entries come from a sample that favours hits as a whole.
YopH PTP inh = inhibitors of Yersinia enterocolitica YopH tyrosine phosphatase | fluorescence Ex485/Em525 | inhibition, % (no concentration beside the values) | 140,000 compounds, 0.16% hits | AID 898; in the data active means inhibition above about 50%
* marks the source's active call; other numbers are inactive results.

SMILES	YopH PTP inh
Cc1[nH]n(-c2ccccc2)c(=O)c1C(C[N+](=O)[O-])c1ccc(Cl)cc1 (stereo not drawn)	76*
O=C(c1ccco1)N1CCN(CC(=O)N2CCCc3c2c(=O)oc2ccc(O)cc32)CC1	53*
Cc1nnc(SCC(=O)n2c3c(c4ccccc42)CCCC3)s1	12
O=C1C(N2CCOCC2)=C(n2nnc3ccccc32)C(=O)c2ccccc21	69*
CCOC(=O)c1ccc(NC(=O)CCc2nc(-c3ccc(C)cc3)no2)cc1	13
Cc1nn(C)c(C(=O)N2CCc3ccccc32)c1Cl	41
Cc1ccc(C(=O)c2c(C)oc3c2C(=O)C(=O)c2ccccc2-3)cc1	69*
CN1C[C@H](CNC(=O)OCc2ccccc2)C[C@@H]2c3cccc4c3c(cn4C)C[C@H]21	-11
O=C(CN1C(=O)C2CC=CCC2C1=O)Nc1nnc(SCc2ccc(Cl)cc2)s1 (stereo not drawn)	76*
O=C(NNc1nc(-c2ccccc2)cs1)c1ccco1	-5
Cc1oc2c(c1C(=O)c1ccc(Cl)cc1)C(=O)C(=O)c1ccccc1-2	6
O=C1NC2(CCCC2)N=C1c1ccc(Cl)cc1	-8
C=CCNC(=O)CC(=O)N/N=C/c1cccc(Br)c1	-27
COc1ccc2c(c1OC)C(C1c3c(cc4c(c3OC)OCO4)CCN1C)OC2=O (stereo not drawn)	-13
Cn1c(SCc2nc3ccccc3[nH]2)nnc1-c1cnccn1	-32
COc1ccc(NC(=O)/C(=C\c2cccnc2)NC(=O)c2cccs2)cc1	-12
COc1ccc(CNC(=O)CSc2nnc(-c3ccc(NC(C)=O)cc3)n2C)cc1	-10
CC(C)C(c1nnnn1Cc1ccc(F)cc1)N1CCN(C(=O)c2ccco2)CC1 (stereo not drawn)	-9
Cn1c(COc2ccccc2)nnc1SCc1nc2ccccc2[nH]1	71*
COc1ccccc1CNC(=O)C/C(C)=N/NC(=O)COc1ccc(C)cc1Br	-31
COc1ccc(-c2[nH]nc3c2C(c2ccoc2)C(C#N)=C(N)O3)cc1 (stereo not drawn)	-90
O=C(c1cccc(F)c1)N1CCN(c2cccc(C(F)(F)F)c2)CC1	-16
O=C(NN1c2ccccc2CCc2ccccc21)c1ccccc1Br	-34
Cc1[nH]n(-c2ccccc2)c(=O)c1C(C[N+](=O)[O-])c1ccc(F)cc1 (stereo not drawn)	-4
O=C(c1cc2ccccn2n1)N1CCN(c2cccc(C(F)(F)F)c2)CC1	-44
SMILES	YopH PTP inh
CCC(C)n1c(NC(=O)c2ccccc2)c(C#N)c2nc3ccccc3nc21 (stereo not drawn)	14
CCCCCn1c(NC(=O)c2ccco2)c(C(=O)OCC)c2nc3ccccc3nc21	22
Cc1cc(N2CCCc3ccccc32)n2ncnc2n1	-5
CCOC(=O)N1CCN(C(=O)Cn2c(=O)sc3ccccc32)CC1	-14
CC(C)N(C(=O)CN(C#N)c1nc(N(C)C)nc(N(C)C)n1)c1ccccc1	-30
COCCOC(=O)C1=C(C)NC(C)=C(C(=O)OC(C)C)C1c1cccc([N+](=O)[O-])c1 (stereo not drawn)	-42
CCn1c(COc2ccc(C)cc2)nnc1SCc1nc2ccccc2[nH]1	11
Cc1nn(C)c(C)c1S(=O)(=O)Nc1ccc2c(c1)OCO2	-15
COCCCn1c(N)c(C(=O)OCCOC)c2nc3ccccc3nc21	51*
CC(=O)N/N=C(\C)c1cccc(NC(=O)c2cccs2)c1	7
COc1ccc(C(c2c(C)[nH]n(-c3ccccc3)c2=O)c2c(C)[nH]n(-c3ccccc3)c2=O)cc1OC	6
O=C(CCc1ccc(S(=O)(=O)N2CCOCC2)cc1)Nc1ccc(N2CCOCC2)cc1	-25
CC(=O)Nc1ccc(-c2nnc(SCC(=O)n3c4c(c5ccccc53)CCCC4)n2C)cc1	75*
Cc1cccc(OCc2nnc(SCC(=O)Nc3cccc(C(=O)N4CCOCC4)c3)n2C)c1C	-18
O=C1c2ccccc2C(=O)c2c1cccc2N1CCOCC1	-25
CCOC(=O)CNC(=O)Cn1c(C)cc2ccccc2c1=O	12
C=CCc1cccc2cc(C(=O)Nc3ccc(F)cc3)c(=O)oc12	-43
COc1ccc(NC(=O)/C(=C/c2cccnc2)NC(=O)c2cccs2)cc1	53*
CCN(CC)S(=O)(=O)c1cccc(C(=O)Oc2cccnc2)c1	19
Cc1[nH]n(-c2ccccc2)c(=O)c1Sc1ccc(Cl)cc1	-1
O=C(Nc1cccc(F)c1)/C(=C\c1cccnc1)NC(=O)c1cccs1	-24
Cc1cc(S(=O)(=O)N(C)CCc2ccccc2)ccc1-n1cnnn1	-31
COCCOC(=O)c1c(N)n(Cc2ccc(OC)cc2)c2nc3ccccc3nc12	42
COc1ccc(OC)c(NC(=O)c2cc(-c3ccc(C)cc3O)n[nH]2)c1	92*
NC(=O)c1cc[n+](CC2=C(C(=O)O)N3C(=O)[C@@H](NC(=O)C(c4ccccc4)S(=O)(=O)[O-])[C@H]3SC2)cc1 (stereo partly drawn)	-46
SMILES	YopH PTP inh
CCOC(=O)C1=C(C)NC(=O)NC1c1ccoc1 (stereo not drawn)	-45
CC(C)(NO)/C(=N\O)c1ccc(Cl)cc1	-6
Cc1sc2nc(CN(Cc3cccs3)C(=O)C3CC3)[nH]c(=O)c2c1C	12
O=S(=O)(N1CCCCC1)n1nnc2ccccc21	-11
COCCN(Cc1cc2cc3c(cc2n2nnnc12)OCO3)C(=O)c1ccccc1F	4
N[C@@H](C(=O)N[C@@H]1C(=O)N2C(C(=O)O)=C(Cl)CS[C@H]12)c1ccccc1	97*
c1cncc(C(c2nnnn2C2CCCC2)N2CCN(Cc3ccc4c(c3)OCO4)CC2)c1 (stereo not drawn)	-31
COc1ccccc1OCCCn1cc(C(=O)c2ccco2)c2ccccc21	-115
COc1ccc(COC(=O)C2=C(C)NC(=O)NC2c2ccc(O)c(OC)c2)cc1 (stereo not drawn)	-46
